Results published in PubChem BioAssay (NCATS).
Inconclusive results are not listed. Where a call stands in place of a potency, no number is given. Activity calls are given as the source filed them. Calls follow the shape of the dose curve; as a rule, active = well fitted cell-killing curve with a large enough effect; inconclusive = small, poorly fitted or top-dose-only effect, or effect the other way; inactive = no such curve, though single readings can be large or run the other way.
Potency is read from the fitted curve at half-maximal effect.

Assay: Viability qHTS for spleen associated tyrosine kinase inhibitor (SYKi) naive MV4-11 cells (AID 1963823); also: nearly all actives have a fitted effect of over 40% in size
Settings: MV4-11 AML viability, CellTiter-Glo luminescence, 72 h; series mostly up to 45 µM
In short: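 Seeding of 500 SYKi-naive MV4-11 cells per well onto pre-dispensed compounds preceded a 72 hr incubation at 37 C. Luminescent CellTiter-Glo signal, read after 10 min at room temperature, reflected viable cells.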
For `CC(C)[C@@H]1C(=O)N(S(C)(=O)=O)[C@@H]2CCN(C(=O)/C=C/CN3CCCCC3)[C@H]21`, the Potency was “inactive”. For `N#Cc1cc(CN2CCC(Nc3ncnc4sc(Cl)cc34)CC2)ccc1F`, the Potency was 9.2 µM (active). With `CCn1c(=O)c(-c2ccc(-c3cncs3)cc2Cl)cc2cnc(Nc3ccc(N4CCN(C)CC4)cc3)nc21` the Potency was 0.291 µM (active). For `CC1(C)CC(NC(=O)C(=O)Nc2ccc(Cl)cc2)CC(C)(C)N1`, the Potency was “inactive”. With `Cc1cccc(C#Cc2cc(F)cc(C#N)c2)n1` the Potency was “inactive”. With `C[C@@H]1C[C@H](C)CN(CCC(=O)Nc2ccc(Br)cc2)C1` the Potency was “inactive”. For `CC(C)c1cc2c(cc1S(=O)(=O)O)[C@@]1(C)CCC[C@@](C)(C(=O)O)[C@@H]1CC2`, the Potency was “inactive”. For `Cc1cc(CC(=O)O)n(C)c1C(=O)c1ccc(Cl)cc1`, the Potency was “inactive”. In the case of `COC(=O)C(CC1CCCC1)c1ccc(S(C)(=O)=O)cc1` (configuration not stated), the Potency is reported as “inactive”. With `O=c1c(-c2ccccc2)c1-c1ccccc1` the Potency was 23.7 µM (active). With `CN(CCCOc1ccc(Cc2ccccc2)cc1)CCC(=O)O` the Potency was “inactive”. In the case of `COc1cncc(C#Cc2ccccn2)c1`, the Potency is reported as “inactive”. With `COc1cccc(OC)c1-c1nc(C(=O)N[C@@H](CC(C)C)C(=O)O)cn1-c1ccnc2cc(Cl)ccc12` the Potency was “inactive”. For `COc1ccc(-n2c(SCC#N)nc3sc4c(c3c2=O)CCCC4)cc1`, the Potency was “inactive”. With `CN(C)[C@@H]1C(=O)C(C(=O)NCN2CCCC2)=C(O)[C@@]2(O)C(=O)C3=C(O)c4c(O)cccc4[C@@](C)(O)C3C[C@@H]12` (some centres not stated) the Potency was “inactive”. In the case of `O=C1OC2(c3ccccc31)c1cc(Br)c(O)c(Br)c1Oc1c2cc(Br)c(O)c1Br`, the Potency is reported as “inactive”. With `CN1CCN(c2nc(-c3ccc(C(=O)NC4(C(=O)NCC#N)CCCCC4)cc3)cs2)CC1` the Potency was “inactive”.
